Assay outcomes (PubChem)
CHX counter: Cycloheximide Counterscreen for Small Molecule Inhibitors of Shiga Toxin; cell reporter, cycloheximide protein synthesis inhibition counterscreen; max response, %; 300,000 tested, 12% active; in the data active means max response mostly above about 13%, no sharp cut-off; inactive means mostly below about 14%; further: read at 38.3 µM for the half of the compounds with a filed dose; 0% is about no effect
Shiga inhibitor: A qHTS for Small Molecule Inhibitors of Shiga Toxin | Vero cells, Shiga toxin protein synthesis inhibition reporter | inhibition, % at 38.7 µM | 290,000 tested, 9.2% active | AID 2315, 2010; in the data active means inhibition mostly above about 28%, no sharp cut-off; inactive means mostly below about 43%; further: 0% is about no effect
Pf growth 48h: Primary qHTS for delayed death inhibitors of the malarial parasite plastid, 48 hour incubation | P. falciparum luciferase growth in erythrocytes, 48 h | Potency, µM (titrated, usually from 28.7 µM), for the others: at the highest dose activity change, negative = inhibition, most hits filed as inhibitors | 310,000 tested, 5.9% active | AID 504832, 2011; further: potency means the concentration at half of the fitted maximal effect; on the % scale 0 is the no-effect control and ±100 the full control effect
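Growth was read as firefly luciferase luminescence after a 48 h, 37 C, 5% CO2 exposure of compounds to reporter-bearing P. falciparum cultures (0.1% parasitemia, 2% hematocrit final) in Albumax-supplemented RPMI 1640.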
Pf growth 96h: Primary qHTS for delayed death inhibitors of the malarial parasite plastid, 96 hour incubation; 320,000 tested, 6.9% active; P. falciparum luciferase reporter growth, 96 h; Potency, µM (titrated, usually from 28.7 µM), for the others: top-dose activity change, negative = inhibition, usual class: inhibitors; further: potency means the concentration at half of the fitted maximal effect; on the % scale 0 is the no-effect control and ±100 the full control effect
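Two-generation exposure (96 h) targets delayed-death phenotype. Reporter parasites carrying integrated firefly luciferase, in red cells at 2% hematocrit and 0.05% parasitemia final, kept at 37 C, 5% CO2; luminescence loss indicates inhibition.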
Numbers without * were called inactive; ? = inconclusive; / = no result given. Shown are actives, neighbours in structure and some others; about 21% of the full set was active somewhere. Unless noted, the call rests on the fitted dose curve; in most records, active means well fitted inhibition curve with a large enough effect; inconclusive means small, poorly fitted or top-dose-only effect, or another doubt; inactive means no such curve, though single readings can be large or run the other way.

SMILES	CHX counter	Shiga inhibitor	Pf growth 48h	Pf growth 96h
CCCSc1sc(C(=O)OC)c(-c2cccs2)c1C#N	1	-1	10µM*	10µM*
CC(OC(=O)C1=COCCO1)C(=O)Nc1ncc(Cl)cc1Cl (configuration not stated)	/	/	27%	12%
CCOc1ccc(OCc2cccc(C(=O)N/N=C/c3cccnc3)c2)cc1	88*	166*	254%	234%
Cn1c(CCCCCN)nc2ccccc21	-4	-8	?	10µM*
CC(C)CN1CCNC(=O)C1CC(=O)NCCCN1CCCc2ccccc21 (configuration not stated)	6	-9	-2%	?
CCc1ccccc1NC(=O)NNS(=O)(=O)c1cc(C)ccc1C	-3	-12	15%	-10%
COC(=O)c1sccc1NC(=O)CC1NCCNC1=O (configuration not stated)	-1	20	13%	20%
Cc1cc(C)nc(N/N=C/c2ccccc2OCc2cccc(Br)c2)n1	14*	17	1%	?
CN(/N=C/c1ccc([N+](=O)[O-])o1)c1ccccc1	33*	42	12%	3%
COc1ccc(-c2cc(C(=O)N3CCN(c4cccc(C)c4C)CC3)c3ccccc3n2)cc1OC	/	/	9.3µM*	10µM*
CN(C(=O)COC(=O)c1ccccc1SCC(=O)NC1CCCCCCC1)C1CCS(=O)(=O)C1 (configuration not stated)	-5	21	4%	-14%
COc1ccc(N/C=C/C(=O)c2ccccc2)cc1	9	/	303%	426%
COc1ccc(C2/C=C\CN(S(=O)(=O)c3ccc(C)cc3)C(Cc3ccccc3)C(=O)N2Cc2ccc(F)cc2)cc1 (configuration not stated)	9	-6	/	/
CN(C)C(=O)Oc1ccc2c(c1)O/C(=C\c1cccc([N+](=O)[O-])c1)C2=O	-1	-5	15%	13%
CC12CCC(C(=O)Nc3ccc4c(c3)OCCO4)(OC1=O)C2(C)C (configuration not stated)	47*	94*	53%	/
CN(C)c1ccccc1C(=O)N1CCCC(Nc2ccc(F)cc2)C1 (configuration not stated)	-1	-13	-9%	13µM*
COc1cccc(/C=N/N2CCN(C3c4ccccc4-c4ccccc43)CC2)c1O	-1	4	13µM*	?
CN1CCN(S(=O)(=O)c2cccc(C(=O)Oc3ccccc3Cl)c2)CC1	-1	2	2%	38%
COc1ccc(N2C(=O)C3CCCN3C2c2ccccc2)cc1 (configuration not stated)	-2	-8	/	-27%
Cc1ccc(CN2CC(C(=O)Nc3ccc(F)c([N+](=O)[O-])c3)CC2=O)cc1 (configuration not stated)	5	-9	-22%	-1%
CC(=O)c1ccc(N2C(=NC(=O)C3CCCCC3)SC3CS(=O)(=O)CC32)cc1 (configuration not stated)	-2	-4	-1%	30%
CC1(C)C2CC[C@]1(C)[C@@H](O)C2	/	/	-6%	-23%
Cc1ccc(Nc2c(-c3ccccn3)nc3ccc(C)cn23)cc1	7	-19	?	151%
CCOC(=O)N1CCC(n2c(SCC(=O)NCc3ccccc3)nc3ccccc3c2=O)CC1	-4	-15	?	?
C=CCNC(=O)COc1ccc(S(=O)(=O)N2CCCC2)cc1	-4	12	-11%	-15%
SMILES	CHX counter	Shiga inhibitor	Pf growth 48h	Pf growth 96h
COc1cc(OC)cc(C(=O)Nc2cccc(NC(=O)c3ccccc3)c2)c1	-2	1	/	?
Cc1cc(NC(=O)C2CC2)n(-c2nc3ccccc3s2)n1	18*	36*	14%	1%
Cc1occc1C(=O)N/N=C/c1ccc(Cl)c([N+](=O)[O-])c1	37*	56*	7%	-7%
Clc1ccc(/C=N/Nc2nn[nH]n2)cc1	-3	-3	?	-11%
CCOc1ccccc1NC(=O)c1nc(S(=O)(=O)Cc2cccc(C)c2)ncc1Cl	0	-13	25%	-28%
c1ccc2c(N3CCOCC3)nc(N3CCOCC3)nc2c1	10	21	?	4.1µM*
CCn1cnc2cc(NCc3nc4ccccc4n3C)ccc21	26*	59*	104%	3%
COc1cc(C(=O)Oc2cc(C)cc(C)c2)cc(OC)c1OC	1	-2	15µM*	-15%
